Data taken from PubChem BioAssay (EPA / NIEHS).
Values joined by “and” are separate entries in the source; they are usually repeats but may differ in a detail not shown here. Equal values may be shown once. Inconclusive results are not listed. More than one record can exist for a structure, and the calls need not agree. Active and inactive are the calls of the source. Rule for the calls: active = hit-call score of the fitted dose curve at least 0.9, where 1 is the maximum; inconclusive = response in the unintended direction; inactive = score below 0.9.

Legend:
[1] = molecular target: rat Serotonin, 5-Hydroxytryptamine Receptor 1 (5HT1), Non-Selective Binding, Htr1a (gene 24473) (UniProt P19327); assay: NVS_GPCR_r5HT1_NonSelective: NovaScreen (NVS) G Protein-Coupled Receptor Assay for rat Serotonin, 5-Hydroxytryptamine Receptor 1 (5HT1), Non-Selective Binding (AID 2283286)
How it was run: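 Binding of a radioligand to rat cortex membranes is read by filtration and scintillation counting after 1 h. Compounds were screened at 25 uM in duplicate. Actives were then titrated to a top of 50 uM. DMSO is the baseline.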

[2] = molecular target: human Opioid Receptor Mu (Opiate Mu), OPRM1 (gene 4988) (UniProt P35372); assay: NVS_GPCR_hOpiate_mu: NovaScreen (NVS) G Protein-Coupled Receptor Assay for human Opioid Receptor Mu (Opiate Mu) (AID 2283290);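 note: hits lower bound tracer signal versus DMSO meaning displacement of the ligand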
Chain of human Opioid Receptor Mu (Opiate Mu), OPRM1 (gene 4988) (P35372 whole entry, looked up): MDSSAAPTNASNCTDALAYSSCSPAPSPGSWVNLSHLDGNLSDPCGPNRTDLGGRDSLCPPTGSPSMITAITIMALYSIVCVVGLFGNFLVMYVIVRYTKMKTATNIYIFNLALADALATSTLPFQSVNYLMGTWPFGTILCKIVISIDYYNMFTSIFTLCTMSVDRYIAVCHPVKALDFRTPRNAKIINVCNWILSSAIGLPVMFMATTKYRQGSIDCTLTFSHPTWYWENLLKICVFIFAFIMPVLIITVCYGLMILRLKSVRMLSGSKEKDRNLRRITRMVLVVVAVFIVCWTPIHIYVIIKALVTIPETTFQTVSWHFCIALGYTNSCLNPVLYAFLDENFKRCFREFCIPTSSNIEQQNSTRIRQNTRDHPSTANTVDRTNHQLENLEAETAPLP
How it was run: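 Cell-free radioligand binding to membranes from CHO cells expressing the receptor; bound tracer measured by filter-based scintillation counting 2.5 hours after dosing. Loss of signal versus DMSO baseline reflects displacement; primary screen at 25 uM in duplicate, actives followed up in concentration series.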

[3] = molecular target: guinea pig Serotonin, 5-Hydroxytryptamine Receptor 4 (5HT4), HTR4 (gene 100135548) (UniProt O70528); assay: NVS_GPCR_g5HT4: NovaScreen (NVS) G Protein-Coupled Receptor Assay for guinea pig Serotonin, 5-Hydroxytryptamine Receptor 4 (5HT4) (AID 2283294)
Chain of guinea pig Serotonin, 5-Hydroxytryptamine Receptor 4 (5HT4), HTR4 (gene 100135548) (O70528 whole entry, looked up): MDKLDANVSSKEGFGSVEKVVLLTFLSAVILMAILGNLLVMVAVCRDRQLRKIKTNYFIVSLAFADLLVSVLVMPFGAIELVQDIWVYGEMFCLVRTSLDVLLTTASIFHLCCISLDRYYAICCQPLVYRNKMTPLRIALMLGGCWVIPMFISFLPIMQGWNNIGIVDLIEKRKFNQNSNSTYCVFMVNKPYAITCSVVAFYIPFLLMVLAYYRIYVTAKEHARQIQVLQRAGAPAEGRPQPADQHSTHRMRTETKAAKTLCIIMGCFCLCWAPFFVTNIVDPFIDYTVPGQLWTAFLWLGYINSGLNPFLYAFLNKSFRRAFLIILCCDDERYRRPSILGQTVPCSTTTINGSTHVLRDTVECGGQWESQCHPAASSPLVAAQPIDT
How it was run: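 Compounds first screened in duplicate at 25 uM, actives followed up in concentration series. Binding measured as displacement of specific radioligand from guinea pig striatal membranes, 1 h, filter-based scintillation read-out versus DMSO baseline.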

[4] = molecular target: Muscarinic acetylcholine receptor M2 (Homo sapiens) (UniProt P08172); assay: NVS_GPCR_hM2: NovaScreen (NVS) G Protein-Coupled Receptor Assay for human Muscarinic, M2 Receptor (AID 2283273)
Chain of Muscarinic acetylcholine receptor M2 (Homo sapiens) (P08172 whole entry, looked up): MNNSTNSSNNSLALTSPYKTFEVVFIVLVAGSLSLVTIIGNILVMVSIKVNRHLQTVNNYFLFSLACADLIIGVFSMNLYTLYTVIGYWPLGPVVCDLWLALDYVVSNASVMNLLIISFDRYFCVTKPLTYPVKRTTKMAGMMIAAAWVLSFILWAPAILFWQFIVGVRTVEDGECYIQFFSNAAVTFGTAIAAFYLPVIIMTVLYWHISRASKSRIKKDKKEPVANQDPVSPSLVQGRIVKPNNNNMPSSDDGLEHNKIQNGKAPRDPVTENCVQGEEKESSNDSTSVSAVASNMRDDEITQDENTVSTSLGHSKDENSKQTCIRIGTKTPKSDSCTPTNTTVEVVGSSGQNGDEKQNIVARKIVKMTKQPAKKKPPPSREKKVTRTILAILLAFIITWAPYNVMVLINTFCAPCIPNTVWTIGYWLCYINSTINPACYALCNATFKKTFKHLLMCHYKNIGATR
How it was run: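 Filter-based radiodetection read bound radioligand 1 h after dosing CHO-derived membrane protein. Single-concentration duplicates (25 uM) first, then concentration-response for actives; signal loss versus DMSO scored.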

[5] = molecular target: human Neurokinin, NK2 Receptor, TACR2 (gene 6865) (UniProt P21452); assay: NVS_GPCR_hNK2: NovaScreen (NVS) G Protein-Coupled Receptor Assay for human Neurokinin, NK2 Receptor (AID 2283278);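 note: actives reduce bound radioligand signal relative to DMSO baseline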
Chain of human Neurokinin, NK2 Receptor, TACR2 (gene 6865) (P21452 whole entry, looked up): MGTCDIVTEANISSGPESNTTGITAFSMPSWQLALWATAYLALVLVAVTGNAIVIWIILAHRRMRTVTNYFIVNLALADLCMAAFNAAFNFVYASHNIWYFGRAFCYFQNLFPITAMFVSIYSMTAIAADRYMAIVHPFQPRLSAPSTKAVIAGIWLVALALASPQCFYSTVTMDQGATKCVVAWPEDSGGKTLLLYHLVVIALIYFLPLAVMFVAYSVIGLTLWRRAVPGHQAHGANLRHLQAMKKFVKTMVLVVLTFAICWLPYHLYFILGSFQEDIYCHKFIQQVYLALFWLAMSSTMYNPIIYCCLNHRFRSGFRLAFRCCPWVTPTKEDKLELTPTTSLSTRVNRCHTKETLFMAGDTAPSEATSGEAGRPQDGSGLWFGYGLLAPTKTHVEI
How it was run: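 CHO-derived membrane protein, radioligand displacement, filter scintillation read at 4 h post-dose. Single-point 25 uM in duplicate, then concentration series for actives; DMSO as negative control.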

[6] = molecular target: human Thromboxane A2 Receptor (TXA2), TBXA2R (gene 6915) (UniProt P21731); assay: NVS_GPCR_hTXA2: NovaScreen (NVS) G Protein-Coupled Receptor Assay for human Thromboxane A2 Receptor (TXA2) (AID 2283282);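 note: actives reduce bound radioligand signal relative to DMSO baseline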
Chain of human Thromboxane A2 Receptor (TXA2), TBXA2R (gene 6915) (P21731 whole entry, looked up): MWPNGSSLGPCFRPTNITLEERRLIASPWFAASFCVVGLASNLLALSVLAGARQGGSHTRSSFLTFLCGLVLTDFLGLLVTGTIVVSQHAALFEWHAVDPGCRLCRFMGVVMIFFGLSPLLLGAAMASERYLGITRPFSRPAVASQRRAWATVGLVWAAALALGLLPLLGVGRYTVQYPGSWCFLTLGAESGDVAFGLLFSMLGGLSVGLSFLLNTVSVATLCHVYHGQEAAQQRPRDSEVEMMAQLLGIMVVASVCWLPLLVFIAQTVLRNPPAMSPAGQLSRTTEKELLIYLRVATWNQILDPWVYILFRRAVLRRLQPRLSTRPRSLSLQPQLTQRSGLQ
How it was run: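 Human platelet-derived receptor preparation incubated with test chemical and radiolabelled ligand for 1 hour, cell-free. Bound label was separated by filtration and counted; displacement relative to DMSO controls gave activity, screened at 25 uM, then titrated.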

[7] = molecular target: human Muscarinic, M4 Receptor, CHRM4 (gene 1132) (UniProt P08173); assay: NVS_GPCR_hM4: NovaScreen (NVS) G Protein-Coupled Receptor Assay for human Muscarinic, M4 Receptor (AID 2283274)
How it was run: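 Filter-based scintillation counting of radioligand bound to CHO-expressed human M4 preparations after 1 h; loss of signal fitted versus DMSO. Initial duplicate testing at 25 uM, concentration-response follow-up for actives.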

[8] = molecular target: Muscarinic acetylcholine receptor M5 (Homo sapiens) (UniProt P08912); assay: NVS_GPCR_hM5: NovaScreen (NVS) G Protein-Coupled Receptor Assay for human Muscarinic, M5 Receptor (AID 2283275)
Chain of Muscarinic acetylcholine receptor M5 (Homo sapiens) (P08912 whole entry, looked up): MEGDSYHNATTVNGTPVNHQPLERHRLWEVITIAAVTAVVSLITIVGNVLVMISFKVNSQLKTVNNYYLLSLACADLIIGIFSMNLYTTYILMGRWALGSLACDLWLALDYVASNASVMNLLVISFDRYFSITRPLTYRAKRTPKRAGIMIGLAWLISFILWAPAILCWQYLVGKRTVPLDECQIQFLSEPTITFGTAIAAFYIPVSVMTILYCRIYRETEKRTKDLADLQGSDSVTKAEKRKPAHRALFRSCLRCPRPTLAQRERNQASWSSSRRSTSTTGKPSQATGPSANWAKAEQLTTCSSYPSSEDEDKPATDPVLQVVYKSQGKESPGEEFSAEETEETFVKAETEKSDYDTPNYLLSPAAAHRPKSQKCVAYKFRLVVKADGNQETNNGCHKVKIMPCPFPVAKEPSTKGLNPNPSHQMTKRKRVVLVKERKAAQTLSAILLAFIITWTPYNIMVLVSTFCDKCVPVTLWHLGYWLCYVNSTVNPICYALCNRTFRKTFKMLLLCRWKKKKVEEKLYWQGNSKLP
How it was run: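 Chemicals passing a primary duplicate screen at 25 uM were run as singleton concentration series, maximum 50 uM. Displacement of a specific radioligand from CHO-extracted receptor was read by filter scintillation after 1 h, relative to DMSO.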

[9] = molecular target: human Opioid Receptor Delta 1 (Opiate D1), OPRD1 (gene 4985) (UniProt P41143); assay: NVS_GPCR_hOpiate_D1: NovaScreen (NVS) G Protein-Coupled Receptor Assay for human Opioid Receptor Delta 1 (Opiate D1) (AID 2283280)
Chain of human Opioid Receptor Delta 1 (Opiate D1), OPRD1 (gene 4985) (P41143 whole entry, looked up): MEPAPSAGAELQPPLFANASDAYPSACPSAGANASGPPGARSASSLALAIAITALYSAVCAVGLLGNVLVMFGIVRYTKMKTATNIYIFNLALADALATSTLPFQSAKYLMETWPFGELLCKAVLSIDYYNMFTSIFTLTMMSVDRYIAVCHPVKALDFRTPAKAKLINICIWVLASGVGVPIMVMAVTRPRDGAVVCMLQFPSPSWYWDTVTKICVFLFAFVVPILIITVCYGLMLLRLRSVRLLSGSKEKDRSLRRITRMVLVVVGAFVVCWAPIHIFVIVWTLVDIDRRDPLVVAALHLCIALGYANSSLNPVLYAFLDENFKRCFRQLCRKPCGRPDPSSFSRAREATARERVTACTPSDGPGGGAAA
How it was run: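 Membrane preparations from CHO cells bearing the human receptor were incubated 1 h with test chemical, and bound radioligand was counted after filtration. Actives from 25 uM duplicate screening were retested in concentration-response.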

[10] = test system: 5-hydroxytryptamine receptor 2C (pig); assay: NVS_GPCR_p5HT2C: NovaScreen (NVS) G Protein-Coupled Receptor Assay for pig Serotonin, 5-Hydroxytryptamine Receptor 2C (5HT2C) (AID 2283288)
How it was run: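 Radioligand displacement on membranes from pig choroid plexus, detected by filter scintillation counting after 1 h. Tested first at a single 25 uM in duplicate, then in concentration-response for actives; DMSO served as baseline.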

[11] = molecular target: mouse Cholecystokinin, CCK2 Receptor (CCKB), Cckbr (gene 12426) (UniProt P56481); assay: NVS_GPCR_mCKKBCentral: NovaScreen (NVS) G Protein-Coupled Receptor Assay for mouse Cholecystokinin, CCK2 Receptor (CCKB) (AID 2283293)
Chain of mouse Cholecystokinin, CCK2 Receptor (CCKB), Cckbr (gene 12426) (P56481 whole entry, looked up): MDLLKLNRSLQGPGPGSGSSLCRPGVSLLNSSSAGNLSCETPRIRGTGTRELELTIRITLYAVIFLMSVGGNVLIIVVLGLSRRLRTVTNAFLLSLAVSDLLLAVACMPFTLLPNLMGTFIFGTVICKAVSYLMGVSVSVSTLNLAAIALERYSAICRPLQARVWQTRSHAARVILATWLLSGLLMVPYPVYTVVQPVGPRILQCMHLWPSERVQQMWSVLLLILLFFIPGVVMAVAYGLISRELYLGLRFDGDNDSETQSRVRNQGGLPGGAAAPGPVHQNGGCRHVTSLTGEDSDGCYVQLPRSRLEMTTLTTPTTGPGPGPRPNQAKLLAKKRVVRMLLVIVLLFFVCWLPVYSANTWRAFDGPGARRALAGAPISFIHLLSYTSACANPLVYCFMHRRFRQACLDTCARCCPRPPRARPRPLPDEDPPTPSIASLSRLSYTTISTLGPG
How it was run: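 Mouse forebrain membrane preparation incubated 2 h with chemical and radioligand; bound radioactivity counted after filtration. Single-concentration duplicate screen at 25 uM, then concentration series to 50 uM max for hits, DMSO as baseline.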

[12] = molecular target: human Vasopressin 1A Receptor (V1A), AVPR1A (gene 552) (UniProt P37288); assay: NVS_GPCR_hV1A: NovaScreen (NVS) G Protein-Coupled Receptor Assay for human Vasopressin 1A Receptor (V1A) (AID 2283284)
Chain of human Vasopressin 1A Receptor (V1A), AVPR1A (gene 552) (P37288 whole entry, looked up): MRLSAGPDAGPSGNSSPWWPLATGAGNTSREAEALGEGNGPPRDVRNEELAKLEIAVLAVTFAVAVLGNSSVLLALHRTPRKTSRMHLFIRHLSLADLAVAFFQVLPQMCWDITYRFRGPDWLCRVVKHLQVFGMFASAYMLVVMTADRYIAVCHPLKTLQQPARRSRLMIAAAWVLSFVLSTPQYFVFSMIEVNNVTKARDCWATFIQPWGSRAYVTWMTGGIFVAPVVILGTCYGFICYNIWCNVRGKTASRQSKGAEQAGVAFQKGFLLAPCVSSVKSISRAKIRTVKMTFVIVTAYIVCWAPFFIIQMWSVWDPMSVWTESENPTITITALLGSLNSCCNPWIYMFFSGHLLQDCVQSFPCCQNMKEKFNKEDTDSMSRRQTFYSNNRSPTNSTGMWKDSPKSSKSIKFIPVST
How it was run: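 Single-concentration duplicate screen at 25 uM, with concentration-response follow-up (top 50 uM) for actives. The assay measured displacement of a radioligand from human platelet-derived receptor after 1.5 h, detected by filtration and scintillation counting.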

[13] = molecular target: Muscarinic acetylcholine receptor M1 (Homo sapiens) (UniProt P11229); assay: NVS_GPCR_hM1: NovaScreen (NVS) G Protein-Coupled Receptor Assay for human Muscarinic, M1 Receptor (AID 2283270)
Chain of Muscarinic acetylcholine receptor M1 (Homo sapiens) (P11229 whole entry, looked up): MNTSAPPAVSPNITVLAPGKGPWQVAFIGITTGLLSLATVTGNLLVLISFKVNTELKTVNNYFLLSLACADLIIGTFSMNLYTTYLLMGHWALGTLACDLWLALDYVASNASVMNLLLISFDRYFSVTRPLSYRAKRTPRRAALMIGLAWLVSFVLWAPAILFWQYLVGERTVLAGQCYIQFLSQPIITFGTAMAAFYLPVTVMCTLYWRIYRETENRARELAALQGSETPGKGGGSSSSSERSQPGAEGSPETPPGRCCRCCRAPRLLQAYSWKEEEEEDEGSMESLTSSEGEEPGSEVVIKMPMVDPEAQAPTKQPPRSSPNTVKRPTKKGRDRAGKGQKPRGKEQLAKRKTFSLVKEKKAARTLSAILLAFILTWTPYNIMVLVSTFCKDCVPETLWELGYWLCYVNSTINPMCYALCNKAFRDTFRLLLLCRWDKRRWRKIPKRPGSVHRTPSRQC
How it was run: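 Actives from a duplicate 25 uM single-point screen were retested in concentration series. Binding measured as displacement of a radioligand from CHO-derived receptor preparation, 1 h incubation, filtration and scintillation counting, analysed as signal loss against DMSO.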

[14] = molecular target: human Orphanin, Opioid Related Nociceptin Receptor 1 (ORL1), OPRL1 (gene 4987) (UniProt P41146); assay: NVS_GPCR_hORL1: NovaScreen (NVS) G Protein-Coupled Receptor Assay for human Orphanin, Opioid Related Nociceptin Receptor 1 (ORL1) (AID 2283283)
Chain of human Orphanin, Opioid Related Nociceptin Receptor 1 (ORL1), OPRL1 (gene 4987) (P41146 whole entry, looked up): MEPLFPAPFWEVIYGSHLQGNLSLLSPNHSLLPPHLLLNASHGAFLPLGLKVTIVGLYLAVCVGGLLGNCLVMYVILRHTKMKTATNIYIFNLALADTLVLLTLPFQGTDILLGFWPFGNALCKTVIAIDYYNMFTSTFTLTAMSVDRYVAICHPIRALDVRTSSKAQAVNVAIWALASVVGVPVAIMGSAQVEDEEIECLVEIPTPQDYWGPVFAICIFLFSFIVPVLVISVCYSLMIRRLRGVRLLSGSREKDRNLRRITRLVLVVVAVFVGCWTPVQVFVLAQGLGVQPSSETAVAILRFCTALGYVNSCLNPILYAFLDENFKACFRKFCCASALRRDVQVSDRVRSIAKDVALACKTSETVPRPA
How it was run: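 Cell-free binding using HEK293-derived receptor protein: radioligand displacement measured by filter scintillation 1 hour after dosing. Primary testing at 25 uM in duplicate, followed by singleton concentration series up to 50 uM; DMSO served as negative control.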

[15] = molecular target: human Purinergic Receptor P2Y, P2RY1 (gene 5028) (UniProt P47900); assay: NVS_GPCR_hPY2: NovaScreen (NVS) G Protein-Coupled Receptor Assay for human Purinergic Receptor P2Y (AID 2283281)
How it was run: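 Filtration scintillation readout of radioligand displacement on U937 extract, measured 1 h post-dosing. Single 25 uM duplicate screen, then singleton concentration series to 50 uM for chemicals passing threshold; DMSO as baseline.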

CN(C)CCOC(c1ccccc1)c1ccccc1
AC50 [1]: 6560 nM (active) | outcome [2]: inactive | outcome [3]: inactive

CCCCCCCCCCCCCCCCCC[N+](C)(C)Cc1ccccc1
AC50 [4]: 314 nM (active) | AC50 [5]: 2.55 µM (active) | AC50 [2]: 2.17 µM (active)

O=C1OC2(c3ccccc31)c1cc(I)c(O)c(I)c1Oc1c2cc(I)c(O)c1I
AC50 [5]: 1.78 µM (active) | AC50 [6]: 1240 nM (active) | AC50 [2]: 0.0269 µM (active)

NS(=O)(=O)O
outcome [6]: inactive

CCCCCc1ccc(O)cc1
outcome [5]: inactive

CN(Cc1cnc2nc(N)nc(N)c2n1)c1ccc(C(=O)N[C@@H](CCC(=O)O)C(=O)O)cc1
outcome [7]: inactive | outcome [8]: inactive | AC50 [5]: 2.6 µM (active) | AC50 [9]: 25000 nM (active) | outcome [10]: inactive | outcome [2]: inactive | outcome [11]: inactive

CCC(=O)O
outcome [6]: inactive

CCCCCCCC(OC)OC
AC50 [6]: 74.8 nM (active)

CC1=NN(c2ccccc2)C(=O)C1
outcome [6]: inactive

CS(=O)(=O)c1ccc([C@@H](CC2CCCC2)C(=O)Nc2cnccn2)cc1Cl
outcome [12]: inactive

Clc1ccc(Nc2nnc(Cc3ccncc3)c3ccccc23)cc1
AC50 [5]: 3.61 µM (active) | AC50 [6]: 417 nM (active)

CC(O)COc1ccccc1 (stereo not given)
outcome [6]: inactive

CC=O
outcome [6]: inactive

NC(=NCCCCCCN=C(N)/N=C(\N)Nc1ccc(Cl)cc1)/N=C(\N)Nc1ccc(Cl)cc1
AC50 [13]: 3150 nM (active) | AC50 [5]: 2.18 µM (active) | AC50 [14]: 4710 nM (active) | AC50 [2]: 3.32 µM (active) and 3.04 µM (active)

CCCCCCCCCCCCOS(=O)(=O)O
AC50 [9]: 18600 nM (active) | outcome [15]: inactive | AC50 [6]: 7920 nM (active) | outcome [10]: inactive | AC50 [2]: 25 µM (active)

CN(C)c1ccc(C(=C2C=CC(=[N+](C)C)C=C2)c2ccccc2)cc1
AC50 [4]: 4.03 µM (active) and 2.32 µM (active) | AC50 [5]: 5.94 µM (active) and 1.63 µM (active) | AC50 [6]: 12500 nM (active) | outcome [6]: inactive | AC50 [2]: 6.79 µM (active) and 6.47 µM (active)
